From the supplement of paper PMC11732987, “Enantioselective OTUD7B fragment discovery through chemoproteomics screening and high-throughput optimisation” (Communications Chemistry, 2025)

Columns and labels:
Assay in all cases: log2 ratio of Biotin-Ahx-Ub-VS probe labelling (fragment/DMSO); higher = less target engagement (more negative = stronger competition), active = hit call of the paper (q ≤ 0.05, log2 ratio ≤ -1)
Conditions in all cases: compound concentration: 200 uM; treatment time: 3 h
USP9X = USP9X (UniProt Q93008)
How it was run: (§1)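 Labelled DUBs from HEK293T lysate were NeutrAvidin-enriched, digested with LysC and trypsin, and run by diaPASEF LC-MS/MS. Before that, each 495 µg sample in Tris/CHAPS/IGEPAL buffer with protease inhibitors was treated in triplicate with fragment at 200 µM or vehicle for 3 h, then with Biotin-Ahx-Ub-VS at 0.5 µM final for 1 h. Values are average log2 ratios of fragment over vehicle by unpaired t-test, based on global-median-normalised Spectronaut label-free quantities from proteins with ≥2 unique peptides.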

UniProt O00487 = target: UniProt O00487
How it was run: as §1

UniProt O00507 = target: UniProt O00507
How it was run: as §1

UniProt P51784 = target: UniProt P51784
How it was run: as §1

UniProt Q5T2D3 = target: T1, UniProt Q5T2D3
T1 sequence (whole entry): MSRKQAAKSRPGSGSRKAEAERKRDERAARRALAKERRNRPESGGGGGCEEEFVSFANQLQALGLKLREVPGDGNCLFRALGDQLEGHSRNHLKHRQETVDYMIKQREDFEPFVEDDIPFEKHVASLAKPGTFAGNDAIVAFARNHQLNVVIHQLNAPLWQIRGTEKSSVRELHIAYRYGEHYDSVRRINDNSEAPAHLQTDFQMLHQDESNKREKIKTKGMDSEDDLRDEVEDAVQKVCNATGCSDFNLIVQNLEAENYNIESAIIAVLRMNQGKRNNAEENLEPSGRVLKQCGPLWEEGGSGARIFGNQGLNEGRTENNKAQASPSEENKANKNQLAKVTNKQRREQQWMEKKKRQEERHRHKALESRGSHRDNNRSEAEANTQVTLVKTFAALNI
How it was run: as §1

UniProt Q8TE49 = target: T2, UniProt Q8TE49
T2 sequence (whole entry): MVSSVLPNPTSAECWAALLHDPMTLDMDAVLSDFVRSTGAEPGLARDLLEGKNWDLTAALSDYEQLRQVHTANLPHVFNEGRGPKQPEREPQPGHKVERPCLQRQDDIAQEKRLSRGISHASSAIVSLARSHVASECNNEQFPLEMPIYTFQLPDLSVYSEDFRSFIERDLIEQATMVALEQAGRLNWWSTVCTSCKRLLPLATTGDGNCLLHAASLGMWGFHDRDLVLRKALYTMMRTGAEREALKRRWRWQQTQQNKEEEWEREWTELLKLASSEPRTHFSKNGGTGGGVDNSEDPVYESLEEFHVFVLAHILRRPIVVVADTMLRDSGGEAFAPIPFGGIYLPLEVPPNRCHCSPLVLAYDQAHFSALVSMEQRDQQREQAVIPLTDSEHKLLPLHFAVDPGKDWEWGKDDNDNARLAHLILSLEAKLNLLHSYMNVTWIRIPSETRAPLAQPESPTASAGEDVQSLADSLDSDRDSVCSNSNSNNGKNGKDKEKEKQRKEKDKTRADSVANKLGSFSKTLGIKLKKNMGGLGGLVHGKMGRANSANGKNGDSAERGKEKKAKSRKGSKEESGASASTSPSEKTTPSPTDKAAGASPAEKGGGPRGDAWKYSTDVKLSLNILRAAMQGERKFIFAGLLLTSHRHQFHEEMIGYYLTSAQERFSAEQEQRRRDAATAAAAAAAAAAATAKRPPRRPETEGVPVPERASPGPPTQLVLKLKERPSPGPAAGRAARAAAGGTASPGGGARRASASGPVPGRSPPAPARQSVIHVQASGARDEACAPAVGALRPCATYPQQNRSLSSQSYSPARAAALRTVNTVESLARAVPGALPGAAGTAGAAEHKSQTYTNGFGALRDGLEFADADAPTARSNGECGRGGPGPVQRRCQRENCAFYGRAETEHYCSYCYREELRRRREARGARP
How it was run: as §1

UniProt Q9P2H5 = target: T3, UniProt Q9P2H5
T3 sequence (whole entry): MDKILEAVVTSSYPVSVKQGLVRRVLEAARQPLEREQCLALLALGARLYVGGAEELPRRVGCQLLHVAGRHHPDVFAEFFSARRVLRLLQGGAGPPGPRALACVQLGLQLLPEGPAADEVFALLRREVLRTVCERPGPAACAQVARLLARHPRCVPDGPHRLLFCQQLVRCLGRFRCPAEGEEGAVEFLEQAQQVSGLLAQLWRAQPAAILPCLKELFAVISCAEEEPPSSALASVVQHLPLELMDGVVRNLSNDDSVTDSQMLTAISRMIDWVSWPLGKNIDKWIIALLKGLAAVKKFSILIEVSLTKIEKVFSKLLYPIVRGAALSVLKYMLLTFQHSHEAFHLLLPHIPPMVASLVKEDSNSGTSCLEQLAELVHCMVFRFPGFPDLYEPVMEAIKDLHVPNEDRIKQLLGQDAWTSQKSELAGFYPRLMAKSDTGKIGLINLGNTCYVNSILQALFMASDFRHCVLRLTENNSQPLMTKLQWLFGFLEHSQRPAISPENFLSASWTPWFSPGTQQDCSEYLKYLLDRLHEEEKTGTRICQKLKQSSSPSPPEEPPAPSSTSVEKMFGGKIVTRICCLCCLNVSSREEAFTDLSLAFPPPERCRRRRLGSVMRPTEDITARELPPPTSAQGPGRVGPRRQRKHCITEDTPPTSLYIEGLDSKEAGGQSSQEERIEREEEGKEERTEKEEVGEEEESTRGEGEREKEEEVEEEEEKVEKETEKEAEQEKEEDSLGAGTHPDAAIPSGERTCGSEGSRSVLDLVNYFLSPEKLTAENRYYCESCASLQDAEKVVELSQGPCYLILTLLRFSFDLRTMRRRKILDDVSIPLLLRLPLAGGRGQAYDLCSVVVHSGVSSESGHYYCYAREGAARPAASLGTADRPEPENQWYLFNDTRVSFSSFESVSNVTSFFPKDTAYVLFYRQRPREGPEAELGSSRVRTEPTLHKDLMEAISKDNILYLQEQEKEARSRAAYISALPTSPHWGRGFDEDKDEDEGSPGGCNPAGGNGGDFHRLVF
How it was run: as §1

UniProt Q9UGI0 = target: T4, UniProt Q9UGI0
T4 sequence (whole entry): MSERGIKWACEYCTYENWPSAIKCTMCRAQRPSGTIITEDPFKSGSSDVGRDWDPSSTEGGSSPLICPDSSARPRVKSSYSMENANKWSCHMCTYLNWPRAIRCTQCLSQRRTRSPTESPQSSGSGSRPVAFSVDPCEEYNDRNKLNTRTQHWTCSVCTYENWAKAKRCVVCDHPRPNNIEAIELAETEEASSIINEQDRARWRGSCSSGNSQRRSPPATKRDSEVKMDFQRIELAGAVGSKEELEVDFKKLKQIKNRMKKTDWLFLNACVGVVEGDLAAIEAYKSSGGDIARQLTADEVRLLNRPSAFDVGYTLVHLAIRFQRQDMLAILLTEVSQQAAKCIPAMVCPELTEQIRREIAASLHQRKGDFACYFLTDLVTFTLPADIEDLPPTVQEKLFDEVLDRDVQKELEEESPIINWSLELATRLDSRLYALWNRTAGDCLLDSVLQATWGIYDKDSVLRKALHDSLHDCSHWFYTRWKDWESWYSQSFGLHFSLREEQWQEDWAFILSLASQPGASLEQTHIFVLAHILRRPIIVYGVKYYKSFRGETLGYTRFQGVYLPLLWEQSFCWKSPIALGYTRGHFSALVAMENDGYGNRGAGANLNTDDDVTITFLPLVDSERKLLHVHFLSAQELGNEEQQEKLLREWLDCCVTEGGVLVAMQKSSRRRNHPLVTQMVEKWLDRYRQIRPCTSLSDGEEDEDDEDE
How it was run: as §1

YOD1 = target: T5, YOD1 (UniProt Q5VVQ6)
T5 sequence (whole entry): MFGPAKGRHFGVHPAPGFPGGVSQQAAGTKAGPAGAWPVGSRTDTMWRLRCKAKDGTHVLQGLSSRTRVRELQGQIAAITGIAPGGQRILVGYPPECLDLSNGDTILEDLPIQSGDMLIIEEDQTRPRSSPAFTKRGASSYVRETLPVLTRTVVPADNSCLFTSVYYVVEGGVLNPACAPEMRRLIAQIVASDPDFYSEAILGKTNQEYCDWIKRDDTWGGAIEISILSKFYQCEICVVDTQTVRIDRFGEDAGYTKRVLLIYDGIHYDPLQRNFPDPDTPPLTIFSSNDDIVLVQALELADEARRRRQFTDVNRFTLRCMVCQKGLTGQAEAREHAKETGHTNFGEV
How it was run: as §1

Measured: log2 ratio of Biotin-Ahx-Ub-VS probe labelling

Sequence of USP9X (Q93008 whole entry, the tested form may be a part): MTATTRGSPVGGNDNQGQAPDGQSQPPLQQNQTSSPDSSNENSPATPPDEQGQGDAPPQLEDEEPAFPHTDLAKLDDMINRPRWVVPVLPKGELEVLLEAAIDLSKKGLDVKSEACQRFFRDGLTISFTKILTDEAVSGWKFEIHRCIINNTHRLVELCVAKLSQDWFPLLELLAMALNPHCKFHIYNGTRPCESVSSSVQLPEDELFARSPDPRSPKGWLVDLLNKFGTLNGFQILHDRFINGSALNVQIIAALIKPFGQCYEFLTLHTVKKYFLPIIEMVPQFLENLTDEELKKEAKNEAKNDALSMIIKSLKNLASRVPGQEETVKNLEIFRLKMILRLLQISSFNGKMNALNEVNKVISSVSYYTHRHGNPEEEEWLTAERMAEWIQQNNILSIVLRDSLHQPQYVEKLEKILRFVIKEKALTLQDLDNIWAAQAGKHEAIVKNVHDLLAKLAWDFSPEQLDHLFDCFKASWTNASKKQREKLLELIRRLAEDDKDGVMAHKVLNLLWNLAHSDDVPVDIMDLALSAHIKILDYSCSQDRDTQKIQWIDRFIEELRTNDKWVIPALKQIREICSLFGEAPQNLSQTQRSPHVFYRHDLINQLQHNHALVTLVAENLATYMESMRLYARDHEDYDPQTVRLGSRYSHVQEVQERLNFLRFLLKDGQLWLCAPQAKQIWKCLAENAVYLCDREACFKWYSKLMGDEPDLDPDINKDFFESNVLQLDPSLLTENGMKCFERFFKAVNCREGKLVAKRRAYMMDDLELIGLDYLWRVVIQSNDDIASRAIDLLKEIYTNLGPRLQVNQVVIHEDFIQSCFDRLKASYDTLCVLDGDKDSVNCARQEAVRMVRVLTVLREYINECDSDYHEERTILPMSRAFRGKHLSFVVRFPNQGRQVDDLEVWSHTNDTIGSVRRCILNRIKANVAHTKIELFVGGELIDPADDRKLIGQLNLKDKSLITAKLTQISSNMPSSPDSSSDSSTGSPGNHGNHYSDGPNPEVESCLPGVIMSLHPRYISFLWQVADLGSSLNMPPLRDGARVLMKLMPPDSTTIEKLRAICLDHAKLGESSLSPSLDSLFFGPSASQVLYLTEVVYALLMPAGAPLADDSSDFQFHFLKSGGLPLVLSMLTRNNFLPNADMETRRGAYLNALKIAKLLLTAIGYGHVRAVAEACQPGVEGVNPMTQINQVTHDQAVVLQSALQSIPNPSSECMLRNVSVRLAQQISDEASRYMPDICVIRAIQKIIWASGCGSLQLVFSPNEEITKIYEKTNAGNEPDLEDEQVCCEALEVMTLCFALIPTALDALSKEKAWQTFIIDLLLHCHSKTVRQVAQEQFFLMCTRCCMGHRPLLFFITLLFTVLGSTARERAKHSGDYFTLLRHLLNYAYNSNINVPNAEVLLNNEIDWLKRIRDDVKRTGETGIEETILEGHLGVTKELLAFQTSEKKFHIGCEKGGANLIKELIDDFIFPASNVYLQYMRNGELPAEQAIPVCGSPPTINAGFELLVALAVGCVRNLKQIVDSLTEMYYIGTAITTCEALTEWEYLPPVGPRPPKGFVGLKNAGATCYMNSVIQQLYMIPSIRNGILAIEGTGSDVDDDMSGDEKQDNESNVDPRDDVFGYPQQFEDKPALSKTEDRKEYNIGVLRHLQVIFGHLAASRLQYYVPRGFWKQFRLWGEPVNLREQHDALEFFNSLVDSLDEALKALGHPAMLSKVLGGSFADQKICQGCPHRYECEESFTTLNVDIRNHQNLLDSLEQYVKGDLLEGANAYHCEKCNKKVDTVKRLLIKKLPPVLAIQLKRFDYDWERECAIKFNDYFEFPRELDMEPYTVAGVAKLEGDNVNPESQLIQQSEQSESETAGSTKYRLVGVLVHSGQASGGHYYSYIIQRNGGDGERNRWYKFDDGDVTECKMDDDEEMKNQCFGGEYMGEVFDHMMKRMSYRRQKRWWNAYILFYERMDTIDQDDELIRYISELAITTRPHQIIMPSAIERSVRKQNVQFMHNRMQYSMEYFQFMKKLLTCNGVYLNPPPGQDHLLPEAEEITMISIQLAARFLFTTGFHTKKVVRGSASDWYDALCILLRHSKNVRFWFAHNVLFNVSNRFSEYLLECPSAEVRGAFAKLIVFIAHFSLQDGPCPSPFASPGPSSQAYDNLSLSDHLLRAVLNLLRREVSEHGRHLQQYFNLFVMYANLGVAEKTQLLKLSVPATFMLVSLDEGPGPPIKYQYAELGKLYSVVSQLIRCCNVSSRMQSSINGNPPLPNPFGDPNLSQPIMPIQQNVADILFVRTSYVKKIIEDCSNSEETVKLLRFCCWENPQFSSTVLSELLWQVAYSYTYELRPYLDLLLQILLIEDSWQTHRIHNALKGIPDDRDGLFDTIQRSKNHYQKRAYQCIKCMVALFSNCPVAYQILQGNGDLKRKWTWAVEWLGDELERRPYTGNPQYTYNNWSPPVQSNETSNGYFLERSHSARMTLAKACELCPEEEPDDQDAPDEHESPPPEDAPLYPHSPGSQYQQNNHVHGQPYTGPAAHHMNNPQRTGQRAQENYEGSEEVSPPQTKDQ
Sequence of UniProt O00487 (O00487 whole entry): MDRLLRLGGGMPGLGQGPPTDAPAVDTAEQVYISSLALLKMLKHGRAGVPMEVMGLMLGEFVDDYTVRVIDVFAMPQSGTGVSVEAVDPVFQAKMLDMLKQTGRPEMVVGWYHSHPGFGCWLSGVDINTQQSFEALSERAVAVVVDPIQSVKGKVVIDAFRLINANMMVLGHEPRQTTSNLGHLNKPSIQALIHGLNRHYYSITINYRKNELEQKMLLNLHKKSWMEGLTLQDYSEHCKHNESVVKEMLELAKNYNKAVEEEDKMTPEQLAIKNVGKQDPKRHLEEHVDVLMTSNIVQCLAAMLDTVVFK
Sequence of UniProt P51784 (P51784 whole entry): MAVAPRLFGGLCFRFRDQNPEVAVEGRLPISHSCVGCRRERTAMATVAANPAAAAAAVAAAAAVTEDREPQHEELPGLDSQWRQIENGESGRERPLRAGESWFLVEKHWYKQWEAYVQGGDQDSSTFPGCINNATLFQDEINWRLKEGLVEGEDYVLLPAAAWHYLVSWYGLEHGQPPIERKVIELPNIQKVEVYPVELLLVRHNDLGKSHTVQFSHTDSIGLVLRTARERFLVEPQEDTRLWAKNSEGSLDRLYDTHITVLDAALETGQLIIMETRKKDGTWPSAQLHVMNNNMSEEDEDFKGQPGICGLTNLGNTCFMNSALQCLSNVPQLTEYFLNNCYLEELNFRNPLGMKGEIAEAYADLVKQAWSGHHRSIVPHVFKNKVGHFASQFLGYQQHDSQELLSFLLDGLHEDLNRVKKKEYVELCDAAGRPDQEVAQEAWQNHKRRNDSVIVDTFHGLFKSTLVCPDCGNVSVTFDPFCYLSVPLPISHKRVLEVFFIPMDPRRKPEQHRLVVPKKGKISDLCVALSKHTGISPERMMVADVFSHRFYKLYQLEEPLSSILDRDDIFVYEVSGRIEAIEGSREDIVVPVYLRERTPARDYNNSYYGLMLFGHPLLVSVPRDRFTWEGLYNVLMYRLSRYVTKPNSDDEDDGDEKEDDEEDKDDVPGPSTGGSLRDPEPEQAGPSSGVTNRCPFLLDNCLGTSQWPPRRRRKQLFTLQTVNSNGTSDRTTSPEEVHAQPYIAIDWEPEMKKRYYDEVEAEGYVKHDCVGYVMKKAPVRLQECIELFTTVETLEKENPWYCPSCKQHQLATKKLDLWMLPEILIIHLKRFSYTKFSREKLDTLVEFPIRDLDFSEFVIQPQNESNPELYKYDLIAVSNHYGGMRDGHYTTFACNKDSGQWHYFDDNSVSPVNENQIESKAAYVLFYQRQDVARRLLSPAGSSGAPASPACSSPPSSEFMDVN

Cc1cccc(C)c1NC(=O)CCl
inactive: USP9X -0.187 | UniProt O00487 -0.00227 | UniProt O00507 -0.138 | UniProt P51784 -0.081 | UniProt Q5T2D3 -0.377 | UniProt Q8TE49 -0.358 | UniProt Q9P2H5 -0.0602 | UniProt Q9UGI0 -0.323 | YOD1 -0.344
